Measured values taken from PubChem BioAssay (NCATS).
Results filed as inconclusive are left out. A number with no mark means an inactive call. The source made the active and inactive calls. Calls follow the shape of the dose curve; as a rule, active = well fitted inhibition curve with a large enough effect; inconclusive = small, poorly fitted or top-dose-only effect; inactive = flat fitted curve, though single readings scatter.

These compounds were tested against Ubiquitin carboxyl-terminal hydrolase 1 (Homo sapiens) (UniProt O94782) (assay: Inhibitors of USP1/UAF1: Pilot qHTS (AID 504865; also: nearly all actives have a fitted effect of over 35% in size;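 as to activity change, negative = inhibition: rhodamine fluorescence freed from ubiquitin-rhodamine substrate followed over time; top concentration of the series differs between compounds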)). Settings: purified USP1/UAF1, Ub-rhodamine cleavage fluorescence; series mostly up to 114 µM; activity change, negative = inhibition: at the top concentration.
Source text: Deubiquitinating enzymes (DUBs) are a class of enzymes that can cleave isopeptide bond formed between the C-terminal carboxylate of ubiquitin and a lysine side-chain amino group on the target protein. Among them, ubiquitin specific proteases (USPs) constitute the largest DUB family. Human USPs are emerging as promising targets for pharmacological intervention because of their connection to a number of human diseases, including prostate, colon and breast cancer (1, 2), pediatric acute lymphoblastic leukemia (3), and familial cylindromatosis (4). The advantage of inhibiting USPs lies in the potential specificity of therapeutic intervention that can lead to better efficacy and reduce nonspecific side effects.
In a collaboration between the University of Delaware and the NIH Chemical Genomics Center, a high-throughput screen assay was developed to screen for USP1/UAF1 inhibitors. This miniaturized assay has a fluorescent read-out and is used to screen the NIH Molecular Libraries Small Molecule Repository (MLSMR) in order to identify a small molecule that inhibits USP1.
NIH Chemical Genomics Center [NCGC]
NIH Molecular Libraries Probe Centers Network [MLPCN]
Assay Submitter (PI): Zhihao Zhuang, University of Delaware
1. Priolo, C., et al. (2006) The isopeptidase USP2a protects human prostate cancer from apoptosis. Cancer Res 66, 8625-8632
2. Popov, N., et al. (2007) The ubiquitin-specific protease USP28 is required for MYC stability. Nat Cell Biol 9, 765-774
3. De Pitta, C., et al. (2005) A leukemia-enriched cDNA microarray platform identifies new transcripts with relevance to the biology of pediatric acute lymphoblastic leukemia. Haematologica 90, 890-898
4. Kovalenko, A., et al. (2003) The tumour suppressor CYLD negatively regulates NF-kappaB signalling by deubiquitination. Nature 424, 801-805
3 microliters of reagents (buffer in columns 3 and 4 as negative control and 1nM USP1/UAF1 complex in columns 1, 2, and 5-48) are dispensed into Greiner black solid bottom 1536-well assay plates. Compounds are then transferred via Kalypsys pin tool equipped with 1536-pin array (10nl slotted pins, V&P Scientific, San Diego, CA). Following an incubation step of 15 min at room temperature, 1ul of Ub-Rho substrate (150nM final concentration) is added to initiate the reaction. The plates are immediately centrifuged at 1000 rpm for 15 seconds, and subsequently transferred to a ViewLux high-throughput CCD imager (PerkinElmer) wherein kinetic measurements of fluorescence are acquired using 480 nm excitation/540 nm emission filter set (6 reads every 60 seconds, see Table 1). All reagents are diluted in an assay buffer consisting of 50mM HEPES (pH 7.8), 0.5mM EDTA, 0.1 mg/ml BSA, 1mM TCEP, and 0.01% Tween-20.
% is scaled to controls: 0 for no effect and ±100 for the full control effect; potency is read from the fitted curve at half-maximal effect.

Sequence of Ubiquitin carboxyl-terminal hydrolase 1 (Homo sapiens) (O94782 whole entry, looked up): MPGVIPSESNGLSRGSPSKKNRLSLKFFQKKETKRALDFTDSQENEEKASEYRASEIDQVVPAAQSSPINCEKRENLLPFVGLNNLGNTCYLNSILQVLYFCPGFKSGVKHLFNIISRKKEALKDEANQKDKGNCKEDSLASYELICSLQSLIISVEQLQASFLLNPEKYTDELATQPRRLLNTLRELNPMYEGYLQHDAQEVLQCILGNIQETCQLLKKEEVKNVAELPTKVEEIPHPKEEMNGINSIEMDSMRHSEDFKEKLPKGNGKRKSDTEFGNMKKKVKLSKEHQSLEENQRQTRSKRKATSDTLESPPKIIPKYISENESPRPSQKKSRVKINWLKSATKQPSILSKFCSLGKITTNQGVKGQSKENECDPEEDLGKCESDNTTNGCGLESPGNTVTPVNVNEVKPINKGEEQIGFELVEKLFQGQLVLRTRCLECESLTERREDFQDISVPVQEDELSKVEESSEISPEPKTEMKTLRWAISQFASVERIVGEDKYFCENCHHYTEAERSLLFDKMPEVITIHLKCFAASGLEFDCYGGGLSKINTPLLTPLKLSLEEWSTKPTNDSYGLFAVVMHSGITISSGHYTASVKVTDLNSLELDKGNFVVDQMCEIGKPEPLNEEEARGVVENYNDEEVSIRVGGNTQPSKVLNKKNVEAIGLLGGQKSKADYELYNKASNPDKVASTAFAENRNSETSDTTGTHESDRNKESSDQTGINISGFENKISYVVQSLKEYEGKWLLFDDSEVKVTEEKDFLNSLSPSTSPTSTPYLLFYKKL

SMILES	activity change, negative = inhibition	Potency
COc1ccc2cc(C(C)CO)ccc2c1 (stereo not given)	-6.3%	
O=C1O[C@H](CN2CCOCC2)CN1/N=C\c1ccc([N+](=O)[O-])o1	-1.26% [at 54.9 µM]	
Cc1cc(=O)oc2cc(O[C@@H]3O[C@H](C(=O)O)[C@@H](O)[C@H](O)[C@H]3O)ccc12	-14.5%	
COc1ccc2c(c1)O[C@@H]1c3ccc(OC)cc3OCC21 (stereo not given in full)	-8.74%	
CC(=O)OC1CC[C@@]2(C)C(CC[C@@]3(C)C2CC=C2C4CC(C)(C)CC[C@]4(C(=O)O)CC[C@@]23C)C1(C)C (stereo not given in full)	-9.74%	
CC(=O)OC1CC(OC(C)=O)[C@]2(C)C(CC(=O)[C@]3(C)C2CC[C@@]2(C)C(C(=O)O)OC(=O)C4OC423)C1(C)C (stereo not given in full)	-6.74%	
CC(=O)O[C@]1(C)CC[C@]23CC1C(C)(C)C2CC[C@@H]3C (stereo not given in full)	-12%	
CNCCC=C1c2ccccc2C=Cc2ccccc21	-7.34% [at 54.9 µM]	
CNC1CC(N)[C@H](O)[C@@H](O[C@@H]2OC(CO)C3OC4(OC(C(N)CO)C(O)C(O)C4O)O[C@@H]3[C@H]2O)C1O (stereo not given in full)	4.75%	
CCCCCC1C(=O)CCC1CC(=O)OC (stereo not given)	-13.3%	
C=C(C)[C@H]1CC[C@]2(CO)CC[C@]3(C)[C@@H](CC[C@H]4[C@@]5(C)CC[C@@H](O)C(C)(C)[C@@H]5CC[C@@]43C)[C@H]12	13.9% [at 54.9 µM]	
C=C1CC/C=C(\C)CC[C@@H]2[C@@H]1CC2(C)C	-4.59%	
C=CC1=C(C(=O)O)N2C(=O)C(NC(=O)/C(=N\O)c3csc(N)n3)C2SC1 (stereo not given)	-10.6%	
COc1ccc(C2OC3C(CO)OC(n4cnc5c(=O)[nH]c(N)nc54)C3O2)cc1 (stereo not given)	-10.3%	
Nc1nc(NC2CC2)c2ncn([C@H]3C=C[C@@H](CO)C3)c2n1	-6.12%	
CC1O[C@@H](O[C@H]2C(Oc3cc(O)c4c(c3)OC(c3ccc(O)cc3)CC4=O)OC(CO)C(O)C2O)C(O)C(O)C1O (stereo not given in full)	-8.49%	
Nc1nc(O)c2ncn([C@H]3CC[C@@H](CO)O3)c2n1	-2.47%	
O=c1oc2ccccc2cc1O	-6.55%	
CC(C)/C(O)=C1/C(=O)OC(c2ccoc2)[C@@]2(C)C(O)C(O)[C@@]34OC5(C)OC67CC(C)(C(O)[C@@]6(O)C(O)[C@@]3(O5)C12)C(CC(=O)O)[C@@]74C (stereo not given in full)	-9.45%	
CC(=O)OCC(=O)[C@@]1(O)CCC2C3CC[C@H]4CC(O)CC[C@@]4(C)C3C(=O)C[C@]21C (stereo not given in full)	-9.7%	

SMILES	activity change, negative = inhibition	Potency
COc1cc2c(cc1O)C(Cc1ccc(O)cc1)[N+](C)(C)CC2 (stereo not given)	-8.47%	
CC(CCC(=O)O)C1CCC2C3C(O)C[C@@H]4CC(O)CC[C@@]4(C)C3CC(O)[C@]12C (stereo not given in full)	-4.48%	
CNC[C@H](O)[C@H](O)[C@H](O)[C@H](O)CO	11% [at 54.9 µM]	
CC1(C)CCCC2(C)C3C(O)CC2(C)C(O)C31 (stereo not given)	-10.3%	
C=C(C)C1(O)OC(=O)C=C1OC (stereo not given)	-5.52%	
CC1(C)OC2CC3C4CC(F)C5=CC(=O)C=C[C@@]5(C)[C@@]4(F)C(O)C[C@@]3(C)[C@]2(C(=O)CO)O1 (stereo not given in full)	-5.93%	
CCOC(=O)C1=CC(OC(CC)CC)C(NC(C)=O)C(N)C1 (stereo not given)	-5.65%	
COC(=O)C(C)c1ccc(C(=O)c2cccs2)cc1 (stereo not given)	-7.54%	
NC(=O)c1ncn([C@H]2O[C@@H](CO)[C@@H](O)[C@@H]2O)n1	-6.3% [at 54.9 µM]	
O=c1c(O)c(-c2ccccc2)oc2cccc(O)c12	-6.53%	
O=C(O)[C@@H](O)[C@@H](O)[C@@H](O[C@H]1O[C@@H](CO)[C@@H](O)[C@@H](O)[C@@H]1O)[C@@H](O)CO	-12.1% [at 54.9 µM]	
CN1CCN([C@@H](c2ccccc2)c2ccc(Cl)cc2)CC1	-14.5% [at 54.9 µM]	
CCCC1CC(C(=O)N[C@H](C(C)O)C2OC(SC)[C@@H](O)C(O)C2O)N(C)C1 (stereo not given in full)	-9.54%	
Cc1c(O)c(=O)n(-c2ccccc2)n1C	15.9% [at 54.9 µM]	
CO[C@@H]1CC[C@@]2(C)[C@@H](CC[C@@]3(C)[C@H]2CC=C2[C@H]4CC(C)(C)[C@H](O)[C@@H](OC(C)=O)[C@]4(CO)[C@H](O)C[C@]23C)[C@@]1(C)CO (tested in a mixture with another compound)	-2.66% [at 54.9 µM]	
COC1=CC(=O)C(C(=O)c2ccccc2)=CC1=O		25.1 µM (active)
CC(N)C(O)c1cccc(O)c1 (stereo not given)	-7.98%	
C[C@@]12CCC3c4ccc(O)cc4CCC3C1CCC2O (stereo not given in full)	-13.8%	
CC(C)c1c(O)c(-c2cc3c(c(C(C)C)c2O)CCC2C(C)(C)CCC[C@@]32C)cc2c1CCC1C(C)(C)CCC[C@@]21C (stereo not given in full)	-1.24%	
COC(=O)c1c(C)cc(OC)cc1O	-9.44%	
